Compound activity deposited in PubChem by National Center for Advancing Translational Sciences (NCATS).
Rows were chosen to be rich in hits. Some 13% of all compounds tested hit in one or more screens of this group.
HCV inhibitor – qHTS Assay for Inhibitors of Hepatitis C Virus (HCV); AID 651820, 2012; Huh7.5.1 HCVcc-Cre infection, luciferase reporter, 44 h; Potency, µM (highest dose often 41.8 µM), usual class: inhibitors; 3.4% of 340,000 active; active = well fitted inhibition curve with a large enough effect; inconclusive = small, poorly fitted or top-dose-only effect, or another doubt; inactive = no such curve, though single readings can be large or run the other way
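Cells seeded at 1,000/well and cultured 4 h, then compounds added followed by HCVcc-Cre virus (~0.5 moi). After 44 h further culture, luciferase substrate was added, plates held 15 min at room temperature, and luminescence read for 15 sec.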
Cycloheximide cs – Cycloheximide Counterscreen for Small Molecule Inhibitors of Shiga Toxin. cell reporter, cycloheximide protein synthesis inhibition counterscreen. max response, %. 12% of 300,000 active. AID 2314, 2010; in the data active = max response mostly above about 13%, no sharp cut-off; inactive = mostly below about 14%; also: read at 38.3 µM for the half of the compounds with a filed dose
Marburg entry inh – qHTS for inhibitors of binding or entry into cells for Marburg Virus | AID 540276, 2011 | Marburg virus pseudotyped entry inhibition, cell reporter | Potency, µM (titrated, usually from 37.8 µM), most hits filed as inhibitors | 1.8% of 300,000 active; calls by dose curve; tested in HEK293 cells
FMDV antiviral – High Throughput Screening for Foot and Mouth Disease Virus Antivirals. 1.2% of 410,000 active. FMDV antiviral cell-based qHTS. Potency, µM (series often up to 57.9 µM), actives largely listed as inhibitors. AID 1159524, 2015; calls by dose curve; tested in HEK293T cells; also: read-out not given here; nearly all actives have a fitted effect of over 45% in size
Lassa entry inh – qHTS for Inhibitors of binding or entry into cells for Lassa Virus; Lassa virus pseudotype entry inhibition, cell reporter; Potency, µM (series often up to 37.9 µM), actives largely listed as inhibitors; 1.2% of 300,000 active; calls by dose curve; tested in HEK293 cells; also: nearly all actives have a fitted effect of over 50% in size
Shiga inhibitor – A qHTS for Small Molecule Inhibitors of Shiga Toxin; Vero cells, Shiga toxin protein synthesis inhibition reporter; 9.2% of 290,000 active; inhibition, % at 38.7 µM; AID 2315, 2010; in the data active = inhibition mostly above about 28%, no sharp cut-off; inactive = mostly below about 43%
Of the large screens only hits and unclear results are named; the others gave an inactive call.

Cc1cccc(CCNC(=O)c2cc3ccccn3n2)c1	none (no result: HCV inhibitor, Cycloheximide cs, Marburg entry inh, Shiga inhibitor)
Cc1nc(-c2cccc(NC(=O)c3ccc(Br)o3)c2)cs1	HCV inhibitor inconclusive (no result: Marburg entry inh, Lassa entry inh)
Clc1ccc(-c2cc(C3CCNCC3)[nH]n2)cc1	HCV inhibitor inconclusive, Marburg entry inh inconclusive
CC(C)CC(=O)Nc1ccc2oc(-c3ccncc3)nc2c1	Cycloheximide cs 24, Shiga inhibitor 59
Cc1[nH]c2ccccc2c1C(=O)COC(=O)c1ccccc1O	HCV inhibitor 11.2µM (no result: Cycloheximide cs, Shiga inhibitor)
NC(=O)c1ccccc1NC(=S)NC(=O)c1ccc(Br)o1	Cycloheximide cs 35, Shiga inhibitor 56
CCCCCCCn1c(=N)n(CC(O)c2ccco2)c2ccccc21 (centres undefined)	HCV inhibitor 8.91µM, Marburg entry inh 2.82µM, Lassa entry inh inconclusive
Cc1ccc(O)c(NC(=S)NC(=O)/C=C/c2ccco2)c1	Cycloheximide cs 47, Marburg entry inh inconclusive, Lassa entry inh inconclusive, Shiga inhibitor 67
COCc1ccc(CN2CCCC(C(=O)Nc3ccccc3-c3ccc(OC)cc3)C2)o1 (centres undefined)	none (no result: Marburg entry inh, Lassa entry inh)
O=C(COC(=O)c1ccccc1)NCC1CCCO1 (centres undefined)	Cycloheximide cs 24, Shiga inhibitor 46
Cc1cccc(-c2cnc(C(O)c3ccc(F)c(C)c3)[nH]2)c1 (centres undefined)	none (no result: HCV inhibitor, Cycloheximide cs, Marburg entry inh, Lassa entry inh, Shiga inhibitor)
O=C(Nc1ccc(Cl)cc1)c1nc[nH]c1C(=O)NCCN(CCNC(=O)c1[nH]cnc1C(=O)Nc1ccc(Cl)cc1)CCNC(=O)c1[nH]cnc1C(=O)Nc1ccc(Cl)cc1	HCV inhibitor inconclusive (no result: Cycloheximide cs, Marburg entry inh, Lassa entry inh, Shiga inhibitor)
CC(C)(C)c1ccc(C(=O)Nc2cccc(C(=O)N3CCOCC3)c2)cc1	HCV inhibitor 5.62µM, Cycloheximide cs 44.5, Shiga inhibitor 57.5 (no result: Marburg entry inh, Lassa entry inh)
COCCNC(=O)C(=O)Nc1ccc(Br)cc1	Cycloheximide cs 47, Shiga inhibitor 71
Oc1ccc(-c2nccc(-c3cccs3)n2)cc1	HCV inhibitor inconclusive, Cycloheximide cs 58.3, Shiga inhibitor 133.1
N/C(=N\OC(=O)c1ccccc1Br)c1ccc([N+](=O)[O-])cc1	Cycloheximide cs 10, Shiga inhibitor 19 (no result: Marburg entry inh, Lassa entry inh)
COc1ccc(C(=O)N/N=C(\C)CC(=O)N2CCN(C=O)CC2)cc1	Cycloheximide cs 31.2, Marburg entry inh inconclusive, Lassa entry inh inconclusive
CNC(=O)c1cc(C(=O)c2ccc(C(F)(F)F)cc2F)c[nH]1	Cycloheximide cs 18.7
Oc1ccccc1Nc1nc(NCc2ccccc2)c2ccccc2n1	HCV inhibitor 11µM, Marburg entry inh inconclusive, FMDV antiviral inconclusive, Lassa entry inh inconclusive
O=[N+]([O-])c1ccccc1CCc1ccccc1[N+](=O)[O-]	Marburg entry inh inconclusive (no result: Cycloheximide cs, Shiga inhibitor)
Clc1ccccc1OCCn1cnc2ccccc21	Cycloheximide cs 31, Shiga inhibitor 72 (no result: HCV inhibitor)
CN(C)c1ccc(NC(=O)c2ccc3nsnc3c2)cc1	Cycloheximide cs 46.1, Marburg entry inh inconclusive, Lassa entry inh inconclusive, Shiga inhibitor 160.0
CC(C)n1ncc2c(C(=O)N3CCN(Cc4ccc(Cl)s4)CC3)cc(C3CC3)nc21	HCV inhibitor inconclusive, Marburg entry inh inconclusive, FMDV antiviral inconclusive (no result: Cycloheximide cs, Shiga inhibitor)
COc1ccc(CCNC(=O)C(C)n2nc(C)n3c(cc4occc43)c2=O)cc1OC (centres undefined)	none (no result: Marburg entry inh, Lassa entry inh)
COc1ccc(CCNC(=O)c2cc(COc3c(C)cccc3C)on2)c(OC)c1	HCV inhibitor inconclusive, Cycloheximide cs 77, Lassa entry inh inconclusive, Shiga inhibitor 65
C=CCNc1nc(C(=O)OCC)nc2ccccc12	none (no result: Marburg entry inh, Lassa entry inh)
CCOc1ccccc1NC(=O)c1nc(S(=O)(=O)Cc2ccccc2)ncc1Cl	HCV inhibitor inconclusive, FMDV antiviral 31.6µM (no result: Marburg entry inh, Lassa entry inh)
CCOc1cc(C(=O)N/N=C(\C)Cc2ccc(OC)cc2)cc(OCC)c1OCC	HCV inhibitor inconclusive, Lassa entry inh inconclusive
C=CCn1cccc(C(=O)Nc2ccc(OC)c(OC)c2)c1=O	none
CC(=O)N1N=C(c2ccc(C)cc2)OC1c1ccc(C(C)C)cc1 (centres undefined)	Cycloheximide cs 38.3, Marburg entry inh inconclusive, Lassa entry inh inconclusive, Shiga inhibitor 163.9
COc1ccc(OC)c(NC(=O)c2nc(S(=O)(=O)Cc3ccc(F)cc3)ncc2Cl)c1	Marburg entry inh inconclusive, FMDV antiviral 22.4µM, Lassa entry inh inconclusive (no result: HCV inhibitor, Cycloheximide cs, Shiga inhibitor)
